PubChem BioAssay
Values joined by “and” are separate entries in the source; they are usually repeats but may differ in a detail not shown here. Equal entries are not always repeated. Active and inactive are the calls of the source.

What was measured:
[1] = test system: Plasmodium falciparum Sir2 (PF13_0152, Sir2A); assay: Plasmodium falciparum Sir2A binding compounds – biochemical, small-molecule microarray, 635 nm fluorescence, primary screen (AID 1098); conditions: fluorescence 635 nm, higher = more signal;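 note: score merges spot fluorescence intensity with its signal-to-noise ratio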
[2] = probe aDKK1 binding to arrayed compounds – biochemical, biotinylated probe, 635/667 nm fluorescence, primary screen (AID 1099); conditions: small-molecule microarray, higher = more signal;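 note: score merges 667nm spot fluorescence with signal to noise across triplicate slides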
[3] = probe aCHRDL2 binding to arrayed compounds – biochemical, biotinylated probe, 635/667 nm fluorescence, primary screen (AID 1100); conditions: small-molecule microarray, higher = more signal
[4] = change in splice reporter luminescence, either direction, cell-based, HEK293, spliceosome inhibition project, primary screen (AID 1101); conditions: HEK293 splicing luciferase reporter, 24 h, higher = more signal, called active from +8 up or from −8 down;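 note: HEK293 cells carrying a splicing-competent luciferase reporter gene; test concentration not given here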
[5] = target: Fibroblast growth factor 10 (Homo sapiens) (UniProt O15520); assay: compounds binding fibroblast growth factor 10 – biochemical, small-molecule microarray, 635 nm fluorescence, primary screen (AID 1102); conditions: FGF10 binding, fluorescence 635 nm, higher = more signal
[6] = test system: glycogen synthase kinase-3 (GSK3A per assay name; protocol says GSK3B); assay: compounds binding glycogen synthase kinase-3 – biochemical, small-molecule microarray, 635 nm fluorescence, GSK3A, primary screen (AID 1103); conditions: fluorescence 635 nm, higher = more signal; note: the record names both GSK3A and GSK3B
[7] = target: Epidermal growth factor receptor (Homo sapiens) (UniProt P00533); assay: compounds binding epidermal growth factor receptor – biochemical, small-molecule microarray, 635 nm fluorescence, primary screen (AID 1104); conditions: EGFR binding, higher = more signal;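 note: score merges 667 nm emission intensity with spot signal to noise over triplicate slides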
[8] = target: Follistatin-related protein 3 (Homo sapiens) (UniProt O95633); assay: compounds binding follistatin-related protein 3 – biochemical, small-molecule microarray, 635 nm fluorescence, primary screen (AID 1105); conditions: FSTL3 binding, higher = more signal;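 note: score merges emission near 667 nm and signal to noise per printed spot across three slides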
[9] = target: Dickkopf-related protein 1 (Homo sapiens) (UniProt O94907); assay: small molecules binding DKK1 protein – biochemical, small-molecule microarray, 635 nm fluorescence scan, primary screen (AID 1106); conditions: higher = more signal;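 note: score merges emission near 667 nm with signal to noise over three replicate slides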
[10] = test system: Inhibin beta A chain (activin A); assay: small molecules binding activin A – biochemical, small-molecule microarray, 635 nm fluorescence scan, primary screen (AID 1107); conditions: INHBA, higher = more signal;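 note: mouse activin A protein probed at 4.33 µg/mL on printed slides; score merges bound-protein fluorescence near 667 nm with spot signal-to-noise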
[11] = test system: Human papillomavirus type 1a protein E7 (residues 44-93); assay: small molecules binding HPV E7 44-93 – biochemical, small-molecule microarray, residues 44-93, 635 nm fluorescence, primary screen (AID 1108); conditions: fluorescence 635 nm, higher = more signal;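 note: E7 fragment applied at 1 µg/mL in TBST for 1 h at 4 C; score combines spot fluorescence with its signal to noise ratio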
[12] = hepatitis C replication reporter changes, two-sided – Huh7 cells, luciferase reporter, HCV replication inhibitor project, primary screen (AID 1109); conditions: Huh7 HCV replicon luciferase reporter, 48 h; higher = more signal;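 note: huh7 hepatoma cells harbouring a luciferase neomycin HCV replicon reporter; luciferase luminescence as measure of HCV replicon replication; test concentration not given here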
[13] = target: Left-right determination factor 2 (Homo sapiens) (UniProt O00292); assay: small molecules binding LEFTY2 protein – biochemical, small-molecule microarray, 635 nm fluorescence scan, primary screen (AID 1110); conditions: higher = more signal
[14] = target: Calmodulin-1 (Homo sapiens) (UniProt P0DP23); assay: small molecules binding calmodulin-1 with EGTA – biochemical, small-molecule microarray, Cy5-labelled CALM1, profiling panel (AID 1111); conditions: Cy5-CALM1 binding fluorescence, higher = more signal;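 note: labelled calmodulin applied in Tris saline Tween buffer holding calcium plus EGTA and DTT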
[15] = target: Calmodulin-1 (Homo sapiens) (UniProt P0DP23); assay: small molecules binding Ca-loaded calmodulin-1 – biochemical, small-molecule microarray, Cy5-labelled CALM1, plus calcium, artefact control for SMM control-protein annotation, profiling panel (AID 1112); conditions: Cy5-CALM1 binding fluorescence, higher = more signal;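 note: score merges spot fluorescence with signal to noise from triplicate slides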
[16] = probe aWnt5a binding to arrayed compounds – biochemical, biotinylated probe, 635/667 nm fluorescence, primary screen (AID 1113); conditions: small-molecule microarray, higher = more signal;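 note: score merges 667 nm fluorescence intensity with signal-to-noise per printed feature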
[17] = probe aShh binding to arrayed compounds – biochemical, biotinylated probe, 635/667 nm fluorescence, primary screen (AID 1114); conditions: small-molecule microarray, higher = more signal;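 note: probe is biotin-labelled aShh protein from a stem cell growth factor screen; measures binding of labelled protein to compounds printed on the slide; score merges feature fluorescence at 667 nm with signal-to-noise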
[18] = probe aNog binding to arrayed compounds – biochemical, biotinylated probe, 635/667 nm fluorescence, primary screen (AID 1115); conditions: small-molecule microarray, higher = more signal;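 note: probe is biotinylated aNog protein used at 0.15 µg/mL for 1 h at 4 C; z-score combines 667 nm fluorescence of each spot with its signal to noise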
[19] = target: Torsin-1A-interacting protein 1 (Homo sapiens) (UniProt Q5JTV8); assay: compound microarray binding of lysate hLAP1 – cell lysate, small-molecule microarray, COS7 lysate, 635/667 nm fluorescence, primary screen (AID 1116); conditions: 635 nm fluorescence, higher = more signal
[20] = target: Alpha-bungarotoxin (Bungarus multicinctus) (UniProt P60615); assay: compounds binding labelled alpha-BTX control protein – biochemical, small-molecule microarray, Alexa647 label, 635/667 nm fluorescence, artefact control for SMM control protein annotation, profiling panel (AID 1117); conditions: alpha-BTX-A647 binding fluorescence, higher = more signal
Sequence of Alpha-bungarotoxin (Bungarus multicinctus) (P60615 whole entry, looked up): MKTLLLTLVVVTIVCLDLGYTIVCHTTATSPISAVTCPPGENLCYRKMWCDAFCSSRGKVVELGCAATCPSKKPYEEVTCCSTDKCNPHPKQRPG

Sequence of Follistatin-related protein 3 (Homo sapiens) (O95633 whole entry, looked up): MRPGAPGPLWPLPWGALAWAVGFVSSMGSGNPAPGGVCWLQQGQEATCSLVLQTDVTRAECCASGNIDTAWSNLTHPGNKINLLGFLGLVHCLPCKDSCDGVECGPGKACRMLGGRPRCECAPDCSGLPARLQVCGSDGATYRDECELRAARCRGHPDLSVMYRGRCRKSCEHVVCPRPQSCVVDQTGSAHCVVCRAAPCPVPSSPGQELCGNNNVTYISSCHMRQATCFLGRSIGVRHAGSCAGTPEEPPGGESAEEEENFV
Sequence of Epidermal growth factor receptor (Homo sapiens) (P00533 whole entry, looked up): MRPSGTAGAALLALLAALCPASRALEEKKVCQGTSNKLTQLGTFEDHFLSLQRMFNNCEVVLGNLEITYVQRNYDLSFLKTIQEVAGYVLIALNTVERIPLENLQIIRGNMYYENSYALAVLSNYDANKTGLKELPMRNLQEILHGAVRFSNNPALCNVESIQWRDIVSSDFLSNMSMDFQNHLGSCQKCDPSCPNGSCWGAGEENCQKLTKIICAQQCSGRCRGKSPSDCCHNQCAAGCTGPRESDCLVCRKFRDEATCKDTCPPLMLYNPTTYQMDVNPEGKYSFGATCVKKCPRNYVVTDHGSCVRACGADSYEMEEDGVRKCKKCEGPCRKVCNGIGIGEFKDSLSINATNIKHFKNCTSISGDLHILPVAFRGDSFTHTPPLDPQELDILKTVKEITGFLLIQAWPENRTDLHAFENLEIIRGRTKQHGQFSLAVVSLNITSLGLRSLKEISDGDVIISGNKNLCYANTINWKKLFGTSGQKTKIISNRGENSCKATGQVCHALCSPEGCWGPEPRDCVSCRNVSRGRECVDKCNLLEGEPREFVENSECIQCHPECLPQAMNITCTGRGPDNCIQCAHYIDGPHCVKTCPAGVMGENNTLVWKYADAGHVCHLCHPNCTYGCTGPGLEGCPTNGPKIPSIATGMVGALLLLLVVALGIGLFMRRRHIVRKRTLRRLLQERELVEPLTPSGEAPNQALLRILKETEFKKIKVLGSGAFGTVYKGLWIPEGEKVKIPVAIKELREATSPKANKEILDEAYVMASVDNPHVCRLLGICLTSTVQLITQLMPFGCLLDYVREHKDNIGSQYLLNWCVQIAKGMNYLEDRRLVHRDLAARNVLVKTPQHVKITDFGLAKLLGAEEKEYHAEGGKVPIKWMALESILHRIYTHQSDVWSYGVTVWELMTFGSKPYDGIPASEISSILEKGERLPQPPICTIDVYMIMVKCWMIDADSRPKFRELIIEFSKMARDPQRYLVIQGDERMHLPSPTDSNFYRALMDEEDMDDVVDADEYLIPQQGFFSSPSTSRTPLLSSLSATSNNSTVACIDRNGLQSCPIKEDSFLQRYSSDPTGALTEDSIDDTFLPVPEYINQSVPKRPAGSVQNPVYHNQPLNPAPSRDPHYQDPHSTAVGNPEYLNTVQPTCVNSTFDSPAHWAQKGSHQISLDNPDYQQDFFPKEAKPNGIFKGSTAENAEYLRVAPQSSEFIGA
Sequence of Left-right determination factor 2 (Homo sapiens) (O00292 whole entry, looked up): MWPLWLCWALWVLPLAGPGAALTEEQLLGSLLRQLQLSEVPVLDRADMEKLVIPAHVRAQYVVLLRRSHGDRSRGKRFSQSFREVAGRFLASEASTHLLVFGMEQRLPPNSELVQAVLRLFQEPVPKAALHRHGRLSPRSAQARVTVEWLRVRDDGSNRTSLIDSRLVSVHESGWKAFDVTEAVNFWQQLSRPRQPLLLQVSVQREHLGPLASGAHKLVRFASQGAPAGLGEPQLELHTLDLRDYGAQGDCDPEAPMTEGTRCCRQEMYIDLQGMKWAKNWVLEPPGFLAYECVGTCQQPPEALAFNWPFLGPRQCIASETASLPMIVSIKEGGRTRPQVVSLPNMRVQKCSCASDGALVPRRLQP
Sequence of Fibroblast growth factor 10 (Homo sapiens) (O15520 whole entry, looked up): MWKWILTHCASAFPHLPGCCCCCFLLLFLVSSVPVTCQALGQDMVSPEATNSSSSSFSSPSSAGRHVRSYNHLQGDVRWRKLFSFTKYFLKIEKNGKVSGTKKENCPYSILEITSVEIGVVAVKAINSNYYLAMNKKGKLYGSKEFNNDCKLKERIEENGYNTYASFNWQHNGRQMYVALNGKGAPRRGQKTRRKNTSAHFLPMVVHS
Sequence of Dickkopf-related protein 1 (Homo sapiens) (O94907 whole entry, looked up): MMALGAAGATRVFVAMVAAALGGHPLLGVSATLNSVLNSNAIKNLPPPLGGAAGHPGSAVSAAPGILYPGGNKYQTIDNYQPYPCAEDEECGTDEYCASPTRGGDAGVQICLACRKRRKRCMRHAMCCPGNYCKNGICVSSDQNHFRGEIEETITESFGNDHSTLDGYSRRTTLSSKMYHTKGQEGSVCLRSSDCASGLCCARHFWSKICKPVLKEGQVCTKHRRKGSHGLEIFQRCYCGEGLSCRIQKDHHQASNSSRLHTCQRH
Sequence of Torsin-1A-interacting protein 1 (Homo sapiens) (Q5JTV8 whole entry, looked up): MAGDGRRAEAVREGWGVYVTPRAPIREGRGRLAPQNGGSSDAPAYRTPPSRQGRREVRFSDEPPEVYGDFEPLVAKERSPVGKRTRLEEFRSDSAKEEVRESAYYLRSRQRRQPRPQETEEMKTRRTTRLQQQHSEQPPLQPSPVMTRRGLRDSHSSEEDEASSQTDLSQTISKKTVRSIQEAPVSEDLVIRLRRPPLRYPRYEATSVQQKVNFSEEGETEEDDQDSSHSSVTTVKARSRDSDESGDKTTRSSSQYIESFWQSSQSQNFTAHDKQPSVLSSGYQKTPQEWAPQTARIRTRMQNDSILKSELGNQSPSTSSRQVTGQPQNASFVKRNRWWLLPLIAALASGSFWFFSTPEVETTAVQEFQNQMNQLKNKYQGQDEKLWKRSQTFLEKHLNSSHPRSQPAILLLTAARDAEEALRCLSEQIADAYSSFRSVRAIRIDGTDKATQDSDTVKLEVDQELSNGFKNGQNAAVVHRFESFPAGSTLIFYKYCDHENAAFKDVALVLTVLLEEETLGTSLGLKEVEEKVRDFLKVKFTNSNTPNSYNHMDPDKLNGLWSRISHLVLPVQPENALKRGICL

Compound	composite z-score [1]	composite z-score [2]	composite z-score [3]	z-score [4]	composite z-score [5]	composite z-score [6]	composite z-score [7]	composite z-score [8]	composite z-score [9]	composite z-score [10]	composite z-score [11]	z-score [12]	composite z-score [13]	composite z-score [14]	composite z-score [15]	composite z-score [16]	composite z-score [17]	composite z-score [18]	composite z-score [19]	composite z-score [20]
C=CCN(C(=O)C(c1cccs1)N(C(=O)/C=C\C(=O)O)c1ccc(CCO)cc1)c1ccc(OC)cc1 (stereo not given)	-0.087 and -1.23	-0.26 and 0.0389	0.822 and 1.13	0.0213 (inactive) and 0.54 (inactive)	-1.94 and -2.06	-1.57 and -1.13	-1.46 and -2.92	-1.38 and -2.79	-2.88 and -3.33	-1.56 and -1.86	-1.01 and -1.64	-0.465 and -0.171	-3 and -5.82	-0.453 and -1.54	0.742 and -0.222	-0.203 and -0.27	-0.0709 and -0.138	-0.541 and -0.126	-1.16 and -1.72	-0.664 and -2.33
COC(=O)c1c2oc(c1C(=O)OC)C(=O)N[C@@H](Cc1ccccc1)Cn1cc(nn1)C1(CCCCC1)NC(=O)N[C@H](CO)CC2	0.582 and 0.45	0.407 and -0.327	-0.287 and -0.366	-0.55 (inactive) and -1.56 (inactive)	1.16 and 0.505	0.86 and 0.41	0.158 and 0.198	0.794 and 0.388	0.749 and 0.194	0.728 and -0.0236	0.773 and 0.664	-0.16 and -0.583	0.564 and 0.328	0.0754 and -0.157	0.0102 and -0.607	-0.0403 and -0.0924	0.0684 and -0.0904	-0.0604 and 0.149	2.36 and 0.399	1.53 and 0.281
C=CCN(CCCCC)C(=O)C(c1cccs1)N(CCOCCO)C(=O)/C=C\C(=O)O (stereo not given)	0.0427 and 0.42	-0.588 and -0.228	0.658 and 0.6	-0.841 (inactive) and -1.36 (inactive)	-1.6 and -0.98	-0.918 and -0.491	-1.05 and -0.766	-0.411 and -0.744	-1.04 and -1.54	-1.79 and -0.36	-1.74 and -0.0507	-0.572 and 0.96	-0.828 and -1.56	-1.04 and -0.776	-0.408 and 0.326	-0.135 and -0.199	-0.223 and -0.283	-0.308 and 0.0644	-0.922 and -0.405	-0.676 and 1.14
CC(C)C(=O)N[C@@H]1CCCN1C(=O)C=Cc1ccccc1	0.98	-0.311	-0.469	0.655 (inactive)	0.419	0.883	0.432	0.709	0.47	-0.172	0.734	-1.05	0.85	0.0331	-1.12	-0.0704	-0.138	0.173	0.587	0.289
C=CCN(C(=O)C1N(c2ccc(CCO)cc2)C(=O)C2C(C(=O)O)C3C=CC21O3)c1ccc(OC)cc1 (stereo not given)	1.07 and -0.0141	-0.0654 and -0.638	0.581 and 0.683	0.119 (inactive) and -0.374 (inactive)	-0.0665 and -1.53	-0.313 and -1.1	-1.33 and -1.47	-1.01 and -0.528	-1.35 and -0.641	-2.09 and -3.41	-0.178 and -3.84	0.174 and 0.383	-1.59 and -1.27	-0.394 and -0.181	-0.702 and 0.0188	-0.154 and -0.285	0.0899 and -0.239	-0.172 and 0.0343	-0.447 and 0.206	-0.102 and -0.62
CO[C@H]1COC(=O)CC=C[C@H](C)[C@H](OC)COC(=O)[C@@H](C)COC(=O)CC=C[C@@H]1C	0.402 and 0.0429	-0.629 and -0.472	-1.1 and -1.05	-0.0265 (inactive) and -0.282 (inactive)	0.415 and 0.242	0.594 and 0.65	0.752 and 0.715	0.969 and 0.59	1.23 and 0.743	1.02 and 0.17	0.25 and -0.333	0.228 and 0.343	0.953 and 0.546	-1.51 and -1.76	-1.68 and -2.71	-0.0172 and -0.147	-0.304 and 0.0899	-0.194 and -0.176	0.123 and -0.771	-0.683 and -0.62
C[C@@H]1CC[C@H]2C(=O)NC[C@@H](O)CN2[C@H]1c1ccc(Br)cc1	0.102 and 0.107	-0.214 and -0.138	-0.0441 and -0.0598	0.338 (inactive) and 0.0732 (inactive)	-0.0319 and -0.141	-0.645 and -0.288	-0.251 and -0.159	-0.348 and -0.394	-0.219 and -0.179	0.747 and 0.211	0.111 and -0.325	-0.376 and -0.362	-0.0095 and 0.204	-0.234 and -0.448	-0.342 and -0.438	-0.0758 and -0.0405	-0.138 and 0.235	0.0014 and -0.194	0.36 and 0.348	0.141 and -0.195
COC(=O)C1=C2N(Cc3ccccc3)C(C)=C(C(=O)OC)[C@@H](c3ccccc3)N2C(=O)[C@](O)(C(=O)OC)C1	0.271 and 0.0802	-0.17 and -0.241	-0.684 and -0.512	-0.229 (inactive) and 0.213 (inactive)	0.622 and 0.395	0.943 and 0.479	0.273 and 0.585	0.963 and 0.359	0.916 and 0.574	-0.146 and 0.22	-0.101 and 0.137	0.591 and 0.406	0.198 and 0.531	0.225 and -0.29	-0.803 and -0.391	-0.169 and -0.237	-0.214 and -0.0914	-0.18 and 0.162	-0.203 and 1.01	0.661 and 0.171
C=CCN(CCCCC)C(=O)C(c1cccs1)N(C(=O)/C=C\C(=O)O)c1c(Cl)cccc1CO (stereo not given)	1.04 and 0.231	-0.0127 and -0.47	1.15 and 0.975	0.105 (inactive) and 1.15 (inactive)	-0.85 and -2.15	-0.612 and -1.36	-2.28 and -1.78	-2.13 and -1.29	-3.02 and -1.77	-2.25 and -3.37	-0.961 and -1.88	-0.651 and -0.698	-3.1 and -0.775	-0.332 and -1.06	0.782 and -0.54	-0.228 and -0.348	-0.138 and -0.291	0.509 and -0.369	2.83 and -1.08	-2.56 and -0.725
C=CCN(C(=O)C1N(c2c(Cl)cccc2CO)C(=O)C2C(C(=O)O)C3C=CC21O3)C(C)(C)C (stereo not given)	0.769 and -1.57	-0.525 and -0.241	-0.269 and 0.798	-0.859 (inactive) and -1.07 (inactive)	-0.788 and -1.43	-1.39 and -0.911	-1.85 and -0.913	-0.332 and 0.322	-2.02 and -2.22	-0.918 and -0.985	-0.375 and -1.73	-0.892 and -0.519	-2.64 and -2.81	-0.68 and -0.347	-0.0519 and 0.673	-0.334 and -0.28	-0.544 and -0.123	0.793 and -0.124	-0.879 and -1.71	-1.09 and -1.44
